IL-1B inflam inh: inflammasome signaling inhibition, IL-1 beta readout | actives 4.7% (n = 360,000) | activity change, % at 57.5 µM | THP-1 LPS/ATP IL-1B secretion, AlphaLISA, 16 h; hits give low values; in the data active = activity change below about -50%; inconclusive = mostly about -30% to -49%
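Secreted IL-1B measured by AlphaLISA bead assay after 16 h compound exposure of THP-1 cells; compounds (final up to 57.5 uM) added 1 h before LPS (250 ng/mL) and ATP (1.25 mM) stimulation; lower signal means less secretion.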
DT40 TDP1 CPT: DT40-hTDP1 cell growth loss with CPT | chicken DT40 Tdp1-/-;hTDP1 cells + 20 nM CPT, ATP luminescence, 48 h | Potency, µM (doses to about 46.2 µM), usual class: inhibitors | actives 12% (n = 420,000) | AID 686979; also: nearly all actives have a fitted effect of over 55% in size
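Chicken DT40 Tdp1-/- cells complemented with human TDP1, 400 cells/well, exposed to compounds plus 20 nM camptothecin for at least 48 h at 37 C; viability read as ATP content by CellTiter-Glo luminescence.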
DT40 TDP1 no CPT: qHTS for Inhibitors of human tyrosyl-DNA phosphodiesterase 1 (TDP1): qHTS in cells in absence of CPT; DT40 Tdp1-/- hTDP1 cells, no CPT, ATP luminescence, 48 h; Potency, µM (titrated, usually from 46.2 µM), most hits filed as inhibitors; actives 15% (n = 420,000); AID 686978, 2013; also: nearly all actives have a fitted effect of over 55% in size
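Compound effects on proliferation are scored in DT40 Tdp1-/-;hTDP1 cells in the absence of CPT. ATP levels (CellTiter-Glo luminescence) are recorded after a ≥48 hr, 37 °C incubation.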
HT1080NT lethal: kills 2HG-producing HT-1080-NT fibrosarcoma cells; HT-1080-NT fibrosarcoma viability, CellTiter-Glo ATP luminescence, 48 h; Potency, µM (series often up to 46.1 µM), actives largely listed as cytotoxic; actives 1.6% (n = 360,000); AID 686970;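 also: NT is the 2HG producing partner of a matched IDH1 knockdown line; nearly all actives have a fitted effect of over 55% in size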
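Luminescent CellTiter-Glo readout after 48 hours of compound exposure at 37 degrees C defined viability of HT-1080-NT cells. Activity was normalized to DMSO wells and cell-free media wells; concentration-response curves were fitted and assigned curve classes.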
HT1080 IDH1KD tx: kills HT-1080 cells with IDH1 knockdown. HT-1080 IDH1 knockdown viability, ATP luminescence, 48 h. AID 686971. actives 2% (n = 360,000). Potency, µM (series often up to 46.1 µM), most hits filed as cytotoxic
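HT-1080-IDH1KD cells (IDH1 knocked down), 750/well in RPMI with 5% FBS, treated with compound 48 h at 37 degrees C. Viability by CellTiter-Glo luminescence, normalised to DMSO and no-cell wells; concentration-response curves classed.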
Hits are given with their value; . = inactive; ? = inconclusive; / = no result given; ! = not active in a repeat. In the library only some 19% were active in any assay of this set; here they are far more common. Unless noted, calls follow the shape of the dose curve; as a rule, active = well fitted curve in the direction sought with a large enough effect; inconclusive = small, poorly fitted or top-dose-only effect, or another doubt; inactive = no such curve, though single readings can be large; an effect the other way counts as inactive or inconclusive.

SMILES	IL-1B inflam inh	DT40 TDP1 CPT	DT40 TDP1 no CPT	HT1080NT lethal	HT1080 IDH1KD tx
COc1ccc(S(=O)(=O)n2nc(OC(=O)c3cccs3)cc2NC(=O)c2cccs2)cc1	.	?	.	.	.
CCCCNC(=O)C(CC)Sc1nnc(-c2ccc(OC)c(OC)c2)c(-c2ccc(OC)c(OC)c2)n1 (configuration not stated)	/	.	.	/	/
O=C(OCCN(C1=NS(=O)(=O)c2ccccc21)c1ccc(Cl)cc1)c1ccco1	.	.	.	.	.
O=C(Nc1ccc(Oc2ccccc2)cc1)c1ccc(F)c(S(=O)(=O)N2CCN(c3ccccc3F)CC2)c1	/	5.8µM	4.6µM	/	/
Cc1oc2cc3oc(=O)c(CCC(=O)NCCCn4ccnc4)c(C)c3cc2c1C	-52	?	23µM	.	.
CCn1cc(C(=O)O)c(=O)c2cnc(N3CCCC3)nc21	/	.	.	/	/
CS(=O)(=O)Oc1ccc2c(c1)O/C(=C\c1cccc([N+](=O)[O-])c1)C2=O	.	.	.	.	.
COc1ccc(C2CC(c3cccs3)=NN2C(=O)c2ccc(Br)o2)cc1 (configuration not stated)	.	23.1µM	?	.	.
Cc1cccc(C(=O)NCCC(=O)NCc2ccccc2F)c1	.	.	.	.	.
COc1ccccc1C(=O)N/C(=C/c1ccccc1)C(=O)Nc1ccc(C(=O)O)cc1	.	.	.	.	.
Cc1ccc(S(=O)(=O)N2CCC(C(=O)N3CCN(c4ccccn4)CC3)CC2)cc1	.	.	.	.	.
COc1ccc(N(CC(C)C)S(=O)(=O)c2nnc(NC(=O)c3ccco3)s2)cc1	.	?	21µM!	.	.
CCN(CC)c1ccc(/C=C/c2ccc3ccccc3n2)cc1	/	0.159µM	0.159µM	/	/
CCOC(=O)N1CCN(C(=O)c2ccc(S(=O)(=O)Nc3ccccc3)cc2)CC1	.	12µM	?	.	.
O=C(/C=C/[C@H]1O[C@@H](n2ccc(=O)[nH]c2=O)[C@H](O)[C@@H]1O)N1CCN(Cc2ccc(F)cc2)CC1	.	.	.	.	.
CC(=O)CCSc1nnc(-c2cccc(S(=O)(=O)N3CCOCC3)c2)o1	.	.	.	.	.
CC(C)(C)c1ccc(CNc2ccc([N+](=O)[O-])cn2)cc1	.	?	23µM	.	.
Cc1ccc2ccc[n+](Cc3ccccc3)c2c1	.	16µM	9.2µM	.	.
CC1CCN(S(=O)(=O)c2ccc3c(c2)c(=O)c(C(=O)NCc2ccc(Cl)cc2)cn3C)CC1	/	.	4.61µM	/	/
COc1ccc(NC(=O)c2ccc(S(=O)(=O)N3CCCC3)cc2)cc1OC	.	?	.	.	.
Cc1c(C(=O)Nc2nccs2)sc2nc(-c3cccs3)cc(C(F)(F)F)c12	.	18.4µM	23.1µM	?	?
CC(C)Nc1nc(Nc2ccccc2Cl)c2sccc2n1	-62.9	23.1µM	23.1µM	.	.
CCOC(=O)c1c(N2C(=O)CC(Sc3ccccc3C(=O)O)C2=O)sc(C)c1C (configuration not stated)	.	23µM	?	.	.
CCOc1ccc(/C=N/n2c(C3CCCCC3)n[nH]c2=S)cc1	.	?	?	.	.
COc1ccccc1CN(Cc1nc2ccccc2c(=O)[nH]1)C(=O)Nc1ccccc1	.	3.5µM	3.5µM	.	.
SMILES	IL-1B inflam inh	DT40 TDP1 CPT	DT40 TDP1 no CPT	HT1080NT lethal	HT1080 IDH1KD tx
Cc1nn(Cc2ccc(F)cc2)c2sc(C(=O)Nc3ccc(N4CCOCC4)cc3N3CCOCC3)cc12	.	8.2µM	7.3µM	.	?
O=C(/C=C\c1ccc(-c2cccc([N+](=O)[O-])c2)o1)N1CCOCC1	.	?	23µM	.	.
CC1CCc2nc3ccc(S(=O)(=O)N4CCC(C(=O)N5CCCCCC5)CC4)cc3c(C(=O)O)c2C1 (configuration not stated)	.	.	.	.	.
O=C(O)CSc1c2c(nc3cc(C(=O)NCCN4CCOCC4)ccc13)CCC2	.	.	?	.	.
O=C(NCCSc1c(-c2ccc(Br)cc2)[nH]c2ccccc12)c1ccc(S(=O)(=O)N2CCOCC2)cc1	/	3.66µM	4.11µM	/	/
O=C(OCC(=O)N1CCN(C(=O)c2ccco2)CC1)c1cn(-c2ccccc2)nc1-c1ccccc1	-62	?	?	.	.

Source: PubChem BioAssay
